Whole data set: some 35,000 sequences, median “fluorescence intensity (a.u.)” near 10,000, cut for the highest 2% near 52,000. The list comes from a sample in which the highest values are over-represented; it also holds similar and randomly drawn sequences.
What follows are sequences tested against T1, OsWOX13 (Oryza sativa, UniProt Q5QMM3 1-267) (assay: protein-binding microarray (RPBM); PBS, 2% BSA, 51.3 ng/ul salmon testes DNA, 50 uM zinc acetate, 200 nM TF, 25 C, 1 h; high values mean tight binding). Details: protein: recombinant; tags: N-terminal polyhistidine and DsRed monomer fusion (pET32a); label: CyDye5-dUTP incorporated in the synthesized complementary strand; 3' TTTTT single-stranded linker to array surface; dsDNA, one strand shown.
T1 sequence: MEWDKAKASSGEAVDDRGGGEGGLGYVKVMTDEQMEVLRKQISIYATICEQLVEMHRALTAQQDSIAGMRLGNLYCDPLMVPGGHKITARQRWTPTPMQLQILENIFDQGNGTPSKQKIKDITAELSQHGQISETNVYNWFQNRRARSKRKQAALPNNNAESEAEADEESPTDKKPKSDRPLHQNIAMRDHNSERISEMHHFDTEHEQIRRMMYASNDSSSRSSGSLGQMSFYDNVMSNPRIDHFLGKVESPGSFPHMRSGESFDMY
In short: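 Binding signal is reported as fluorescence intensity per feature (arbitrary units) from an Axon 4000B scanner. Incubation used 200 nM of each Ni–NTA-purified, N-terminally polyhistidine- and DsRed-fused transcription factor from E. coli BL21-CodonPlus on a double-stranded custom Agilent array for 1 h at 25 °C, with 50 µM zinc acetate in the buffer, followed by washing.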

Sequence	binding signal
GATTTGATTTAAATCTTGAATAAATTTAATAAAATCCTATCGGAGTCACCTAGTGCAG	10000 fluorescence intensity (a.u.)
AATGTGTTAACTAATCAACTCGTCTCCCATCTCCTGCAAGCGGAGTCACCTAGTGCAG	5480 fluorescence intensity (a.u.)
TTTAACACAAATGAGAACTTGATCGATTCCTCGTATTGTTCGGAGTCACCTAGTGCAG	3850 fluorescence intensity (a.u.)
AATCATTTAAAACATTGATTTTATTTGACGATAAAACTAGCGGAGTCACCTAGTGCAG	4690 fluorescence intensity (a.u.)
GATAAATTACGATAATACCCCTATACGAATTATTATCTCTCGGAGTCACCTAGTGCAG	12900 fluorescence intensity (a.u.)
AACTAAAACACAGAAATTGATAGTCCAGCAAAACTAGCCCCGGAGTCACCTAGTGCAG	5180 fluorescence intensity (a.u.)
TGTGATGAATTGAGCGAACCAGCAGGGCTTCGCCGCTCCCCGGAGTCACCTAGTGCAG	5470 fluorescence intensity (a.u.)
TCGCCAATGATTGATCGCCTCATTCCCTCCTCCTCCTCCTCGGAGTCACCTAGTGCAG	57300 fluorescence intensity (a.u.)
CGACTGATTGGTTGGGGTCATGGTTGGAACAAAATTTCCTCGGAGTCACCTAGTGCAG	52800 fluorescence intensity (a.u.)
CAATAATTGAGTGATTTGGCCCAGTCCAGGAACTAGTAAGCGGAGTCACCTAGTGCAG	56100 fluorescence intensity (a.u.)
AGACTAATTGAAGCTAGGATATATGATGCAAGGAGAGAGGCGGAGTCACCTAGTGCAG	29500 fluorescence intensity (a.u.)
ATTTTGAAATTTTAATTTTAAAATTACATTTTGGGACAAACGGAGTCACCTAGTGCAG	8130 fluorescence intensity (a.u.)
GTTAACTGAATATTATATCGAAGAAAACTTGCATTTCAGACGGAGTCACCTAGTGCAG	7980 fluorescence intensity (a.u.)
ATTAACTATAATTATCGGCTGCAATCTAATTCGAATGTAGCGGAGTCACCTAGTGCAG	30300 fluorescence intensity (a.u.)
CACAATCACGAATTGAAGAAAGTCCTTCATTTCACATCAACGGAGTCACCTAGTGCAG	3660 fluorescence intensity (a.u.)
GTAAACTGCAATCAATCAGCCATTAAAATCTCATGCTCTGCGGAGTCACCTAGTGCAG	60000 fluorescence intensity (a.u.)
GATAATTGACAAGATTGAACCATATGTGATGTATTATTTCCGGAGTCACCTAGTGCAG	53200 fluorescence intensity (a.u.)
TACTCTGATTTTGTCCATTACCAGCTGCAAATGGACCAGCCGGAGTCACCTAGTGCAG	19300 fluorescence intensity (a.u.)
TCATTAATTAATTAATTACAGTGGTAGATGATGATGTAGTCGGAGTCACCTAGTGCAG	64000 fluorescence intensity (a.u.)
TAAACTCCAAGTTGATTATCCAACGAATCGTAGCCTCGAGCGGAGTCACCTAGTGCAG	5690 fluorescence intensity (a.u.)
TAAATATATTGTCAAATTATATTTAATGTTTTATTTGATACGGAGTCACCTAGTGCAG	3180 fluorescence intensity (a.u.)

Sequence	binding signal
AGTCACTTGATTTGCTTTATCATAGAGCTTGATGAGATCCCGGAGTCACCTAGTGCAG	24900 fluorescence intensity (a.u.)
ATTATTAATTTAATAGTATTGTAGTGATTCAGAGTACTAGCGGAGTCACCTAGTGCAG	19200 fluorescence intensity (a.u.)
GATTAAGATTTTATCCGATTGATGATGCGCCGTAGCAGTGCGGAGTCACCTAGTGCAG	8650 fluorescence intensity (a.u.)
ATTGCTGATTGAGCATGTAGACATTGCTAGTGGTAGTACGCGGAGTCACCTAGTGCAG	58000 fluorescence intensity (a.u.)
AAACTTGATGGAATTCTTTAAATGTTCGATTGCTGGAGAGCGGAGTCACCTAGTGCAG	16700 fluorescence intensity (a.u.)
TATGATTAAAATTGTTTTGAACCATTGCACGCACCAGCATCGGAGTCACCTAGTGCAG	18500 fluorescence intensity (a.u.)
TGCTAATAAATCTTGATTTGTTTCACATAGAAGCTGCATCCGGAGTCACCTAGTGCAG	26400 fluorescence intensity (a.u.)
TGGAAGAAATTGATGTAATGCTCTGGCCTTTTCATGGATACGGAGTCACCTAGTGCAG	8100 fluorescence intensity (a.u.)
ATAATTGATTGCTTTTGATGATTTCACCCTTATTTTGCTGCGGAGTCACCTAGTGCAG	65100 fluorescence intensity (a.u.)
GCATAACTAATTGTTGTTGCACATATTTTCTTTATAAAGCCGGAGTCACCTAGTGCAG	15500 fluorescence intensity (a.u.)
GGTATAACCTAAAGTTTATCCGTTTGTAGAGCGAATGTTTCGGAGTCACCTAGTGCAG	14400 fluorescence intensity (a.u.)
TTTAAGATGATCAGATTTCTAATTGCAGTTCACCTTAACTCGGAGTCACCTAGTGCAG	7420 fluorescence intensity (a.u.)
TGATCTAATCAATGACAGCGACTTGGTTCCATGTTCTTCCCGGAGTCACCTAGTGCAG	12300 fluorescence intensity (a.u.)
CACATACTATACTACATTAATTATATTCTGATGAAATCCGCGGAGTCACCTAGTGCAG	4130 fluorescence intensity (a.u.)
CACATGTGATTGGGCCTCGAGCCTCAGCGTGCGTGCGCCCCGGAGTCACCTAGTGCAG	20400 fluorescence intensity (a.u.)
CATTGTCATCCTGAGTAGATTGCCAATTATATGGGTTTGGCGGAGTCACCTAGTGCAG	6170 fluorescence intensity (a.u.)
AATAGATAGATTGATACCACCACTTAACTATACTAATGCTCGGAGTCACCTAGTGCAG	63700 fluorescence intensity (a.u.)
AATGTGAGCATGTGATTTAAATTTGAGAAAATTCAACTTGCGGAGTCACCTAGTGCAG	3660 fluorescence intensity (a.u.)
ACAAAACAAATTACAGATTCCGCCTGCAAATTATGAGACACGGAGTCACCTAGTGCAG	6510 fluorescence intensity (a.u.)
TTTGATTTATATGCCATTGCCTTTGCTGAACAGAAAAGCTCGGAGTCACCTAGTGCAG	37600 fluorescence intensity (a.u.)
TCATGTAATTGTTGATAAGAGTGTCAGAATTCAGATAGTGCGGAGTCACCTAGTGCAG	13500 fluorescence intensity (a.u.)

Source: PMC7819943, “Rice protein-binding microarrays: a tool to detect cis-acting elements near promoter regions in rice”
